{"source": "PubChem BioAssay (Tox21)", "note": "Activity calls are given as the source filed them. Where a call stands in place of a potency, no number is given. Unless noted, calls come from the whole dose curve."}
{"biological_target": "KiSS-1 receptor (Homo sapiens) (UniProt Q969F8)", "sequence (Q969F8 whole entry, looked up)": "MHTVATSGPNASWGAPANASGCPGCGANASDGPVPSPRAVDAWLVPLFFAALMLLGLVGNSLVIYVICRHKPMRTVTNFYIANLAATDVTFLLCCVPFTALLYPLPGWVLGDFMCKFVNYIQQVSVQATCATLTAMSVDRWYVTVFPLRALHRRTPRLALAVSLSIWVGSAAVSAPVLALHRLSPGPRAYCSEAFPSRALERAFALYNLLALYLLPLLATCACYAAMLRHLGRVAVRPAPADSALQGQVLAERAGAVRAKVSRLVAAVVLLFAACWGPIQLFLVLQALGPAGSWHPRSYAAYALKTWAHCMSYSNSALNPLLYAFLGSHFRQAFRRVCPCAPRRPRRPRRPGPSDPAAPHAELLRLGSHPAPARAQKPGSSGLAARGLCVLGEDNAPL", "assay": "Human kisspeptin (KISS1R) small molecule agonists, calcium flux assay in KISS1R-HEK293 cells (AID 1920064; active = well fitted activation curve with a large enough effect in the repeat runs)", "conditions": "KISS1R-HEK293, calcium flux fluorescence, agonist; series mostly up to 76.8 µM", "in_short": "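Intracellular calcium mobilization in KISS1R-HEK293 cells was recorded by fluorescence (Ex/Em 480/540) for 3 min following compound addition to cells pre-loaded 1 h with calcium dye.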"}
{"compound": "CC1(C)C(=O)N(Cl)C(=O)N1Br", "Potency": "inactive"}
{"compound": "CCOc1ccc(OCC)c(Cl)c1", "Potency": "inactive"}
{"compound": "c1ccc(-c2nc[nH]c2-c2ccccc2)cc1", "Potency": "inactive"}
{"compound": "CCOc1ccc2nc(S(N)(=O)=O)sc2c1", "Potency": "inactive"}
{"compound": "O=C1CC[C@@H](C(=O)O)N1", "Potency": "inactive"}
{"compound": "CCCCC(CC)C(=O)OCCOCCOCCOCCOC(=O)C(CC)CCCC", "note": "(stereo unspecified)", "Potency": "inactive"}
{"compound": "O=C(O)CNC(=O)CNC(=O)CNC(=O)CSC(=O)c1ccccc1", "Potency": "inactive"}
{"compound": "CC(O)CC(C)O", "note": "(stereo unspecified)", "Potency": "inactive"}
{"compound": "Clc1sc(Cl)c(Cl)c1Cl", "Potency": "inactive"}
{"compound": "C/C=C(\\C)C(C)=O", "Potency": "inactive"}
{"compound": "CC1=NN(c2cccc(S(=O)(=O)O)c2)C(=O)C1", "Potency": "inactive"}
{"compound": "C=CCOC(=O)c1ccc(C(=O)OCC=C)c(C(=O)OCC=C)c1", "Potency": "inactive"}
{"compound": "Cc1ccc(N)cc1S(=O)(=O)O", "Potency": "inactive"}
{"compound": "CC(C)(CO)[N+](=O)[O-]", "Potency": "inactive"}
{"compound": "C[Si](C)(C)O[Si](O)(O)O", "Potency": "inactive"}
{"compound": "CC(Cc1ccccc1)(NC(=O)CN)c1ccccc1", "note": "(stereo unspecified)", "Potency": "inactive"}
{"compound": "N[C@@H](CCC(=O)O)C(=O)O", "Potency": "inactive"}
{"compound": "C=C(C)C1CC=C(C)C(=O)C1", "note": "(stereo unspecified)", "Potency": "inactive"}
{"compound": "CC(CO)(CO)[N+](=O)[O-]", "Potency": "inactive"}
{"compound": "NNC(=O)CP(=O)(c1ccccc1)c1ccccc1", "Potency": "inactive"}
{"compound": "C=CCCC(=O)O", "Potency": "inactive"}
{"test_system": "not listed separately", "assay": "G protein-coupled receptor (GPCR) small molecule agonists, calcium flux assay: HEK293 wild type cell line counter screen (AID 1920065)", "conditions": "HEK293 WT calcium flux, fluorescence, agonist mode; series mostly up to 57.6 µM", "in_short": "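In this agonist-mode screen, ATP is the positive control and DMSO the vehicle. Cells grow 18 h before a 1 h dye incubation at 37 C; signal is taken at Ex/Em 480/540 over 3 min.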"}
{"compound": "OC[C@H]1O[C@@H]2O[C@H]3[C@H](O)[C@@H](O)[C@@H](O[C@H]4[C@H](O)[C@@H](O)[C@@H](O[C@H]5[C@H](O)[C@@H](O)[C@@H](O[C@H]6[C@H](O)[C@@H](O)[C@@H](O[C@H]7[C@H](O)[C@@H](O)[C@@H](O[C@H]8[C@H](O)[C@@H](O)[C@@H](O[C@H]9[C@H](O)[C@@H](O)[C@@H](O[C@H]1[C@H](O)[C@H]2O)O[C@@H]9CO)O[C@@H]8CO)O[C@@H]7CO)O[C@@H]6CO)O[C@@H]5CO)O[C@@H]4CO)O[C@@H]3CO", "Potency": "inactive"}
{"compound": "CCCCCCCCCCCCOC(C)=O", "Potency": "inactive"}
{"compound": "S=C(S)NCCNC(=S)S", "Potency": "inactive"}
{"compound": "C=Cc1ccc(C(C)(C)C)cc1", "Potency": "inactive"}
{"compound": "CCN[C@H]1C[C@H](C)S(=O)(=O)c2sc(S(N)(=O)=O)cc21", "Potency": "inactive"}
{"compound": "O=c1c2ccccc2oc2ccccc12", "Potency": "inactive"}
{"compound": "Nc1ncn([C@H]2C[C@H](O)[C@@H](CO)O2)c(=O)n1", "Potency": "inactive"}
{"compound": "CC(=O)Nc1ccc(S(=O)(=O)Cl)cc1", "Potency": "inactive"}
{"compound": "CC(C)(C)C(=O)CCc1ccc(Cl)cc1", "Potency": "inactive"}
{"compound": "CC(=O)NNC(C)=O", "Potency": "inactive"}
{"compound": "O=[N+]([O-])c1ccc(Cl)cc1Cl", "Potency": "inactive"}
{"compound": "OCC1CC=CCC1", "note": "(stereo unspecified)", "Potency": "inactive"}
{"compound": "C=CCN(CC=C)CC=C", "Potency": "inactive"}
{"compound": "O=C(Cl)c1c(Cl)cccc1Cl", "Potency": "inactive"}
{"compound": "NCCCN(CCO)CCO", "Potency": "inactive"}
{"compound": "CC1=C(C(=O)O)N2C(=O)[C@@H](NC(=O)[C@H](N)C3=CCC=CC3)[C@H]2SC1", "Potency": "inactive"}
{"compound": "C#CC(O)C(CC)CCCC", "note": "(stereo unspecified)", "Potency": "inactive"}
{"compound": "C=C1CCC2CC1C2(C)C", "note": "(stereo unspecified)", "Potency": "inactive"}
{"compound": "CC(C)CCOCc1ccccc1", "Potency": "inactive"}
{"compound": "CC1(C)C(=O)N(Cl)C(=O)N1Br", "Potency": "inactive"}
{"compound": "CCOc1ccc(OCC)c(Cl)c1", "Potency": "inactive"}
{"compound": "c1ccc(-c2nc[nH]c2-c2ccccc2)cc1", "Potency": "inactive"}
{"compound": "CCOc1ccc2nc(S(N)(=O)=O)sc2c1", "Potency": "inactive"}
{"compound": "O=C1CC[C@@H](C(=O)O)N1", "Potency": "inactive"}
{"compound": "CCCCC(CC)C(=O)OCCOCCOCCOCCOC(=O)C(CC)CCCC", "note": "(stereo unspecified)", "Potency": "inactive"}
{"compound": "O=C(O)CNC(=O)CNC(=O)CNC(=O)CSC(=O)c1ccccc1", "Potency": "inactive"}
{"compound": "CC(O)CC(C)O", "note": "(stereo unspecified)", "Potency": "inactive"}
{"compound": "Clc1sc(Cl)c(Cl)c1Cl", "Potency": "inactive"}
{"compound": "C/C=C(\\C)C(C)=O", "Potency": "inactive"}
{"compound": "CC1=NN(c2cccc(S(=O)(=O)O)c2)C(=O)C1", "Potency": "inactive"}
{"compound": "C=CCOC(=O)c1ccc(C(=O)OCC=C)c(C(=O)OCC=C)c1", "Potency": "inactive"}
{"compound": "Cc1ccc(N)cc1S(=O)(=O)O", "Potency": "inactive"}
{"compound": "CC(C)(CO)[N+](=O)[O-]", "Potency": "inactive"}
{"compound": "C[Si](C)(C)O[Si](O)(O)O", "Potency": "inactive"}
{"compound": "CC(Cc1ccccc1)(NC(=O)CN)c1ccccc1", "note": "(stereo unspecified)", "Potency": "inactive"}
{"compound": "N[C@@H](CCC(=O)O)C(=O)O", "Potency": "inactive"}
{"compound": "C=C(C)C1CC=C(C)C(=O)C1", "note": "(stereo unspecified)", "Potency": "inactive"}
{"compound": "CC(CO)(CO)[N+](=O)[O-]", "Potency": "inactive"}
{"compound": "NNC(=O)CP(=O)(c1ccccc1)c1ccccc1", "Potency": "inactive"}
{"compound": "C=CCCC(=O)O", "Potency": "inactive"}
